Where “and” joins values, the source holds several entries; their conditions need not be identical. Identical values can stand only once. Inconclusive results are not listed. Where a structure was tested more than once in an assay, its records may differ in their call. Calls of active or inactive are those of the source. Calls come from the whole dose curve; as a rule, active = well fitted inhibition curve with a large enough effect in the repeat runs; inconclusive = weak or mixed curves; inactive = no such curve, though single readings can be large or run the other way.
Each compound was assayed against Cytochrome P450 2D6 (Homo sapiens) (UniProt P10635) (assay: Cytochrome P450 Family 2 Subfamily D Member 6 (CYP2D6) small molecule antagonists: luciferase reporter qHTS assay (AID 1671196; note: nearly all actives have a fitted effect of over 50% in size)). Conditions: P450-Glo CYP2D6 enzyme assay, luciferin luminescence, 1 h; series mostly up to 115 µM; activity change, negative = inhibition: at the top concentration.
From the text: U.S. Tox21 Program National Center for Advancing Translational Sciences [NCATS] U.S. Environmental Protection Agency [EPA] National Institutes of Environmental Health Sciences [NIEHS] National Toxicology Program [NTP] U.S. Food and Drug Administration [FDA] Tox21 Assay Overview: Cytochrome P450 (CYP) enzymes are membrane-bound hemeproteins that play a key role in metabolism of drugs and xenobiotics. Evaluation of the effect of chemicals on CYP isozymes is useful to minimize the adverse drug reactions and toxicities in drug development process. Tox21 chemicals were tested for their effect on CYP enzyme activities by using P450-Glo (TM) screening systems (Promega Corporation, Madison, WI). These systems provide a luminescent method containing proluciferin substrates and are converted to luciferin products by CYP isozymes. The luciferin products formed are detected with a luciferin detection reagent, and the amount of light produced is proportional to CYP activity. P450-Glo (TM) CYP2D6 screening system (Catalog. No. V9890) was used to detect the compounds that interfere in CYP2D6 activity.
Tox21 Assay Protocol Summary: Two ul of enzyme-substrate mix was dispensed into medium binding white/solid 1536-well plates (Greiner Bio-One North America Inc., Monroe, NC) using a BioRaptr Flying Reagent Dispenser (FRD, Beckman Coulter, Brea, CA). […] The assay plates were incubated at room temperature for 10 min. Then 2 ul of NADPH regeneration solution was added to each well of the assay plates using an FRD and incubated at room temperature for 1 h. The reaction was stopped by adding 4 ul of detection reagent using an FRD and after 20 min incubation at room temperature the luminescence signal was measured using a ViewLux plate reader (Perkin Elmer, Shelton, CT). Data were expressed as relative luminescence units.
% is set by controls: 0 for no effect and ±100 for the full control effect; potency is the fitted concentration of half-maximal effect.

Cytochrome P450 2D6 (Homo sapiens), sequence (P10635 whole entry, looked up): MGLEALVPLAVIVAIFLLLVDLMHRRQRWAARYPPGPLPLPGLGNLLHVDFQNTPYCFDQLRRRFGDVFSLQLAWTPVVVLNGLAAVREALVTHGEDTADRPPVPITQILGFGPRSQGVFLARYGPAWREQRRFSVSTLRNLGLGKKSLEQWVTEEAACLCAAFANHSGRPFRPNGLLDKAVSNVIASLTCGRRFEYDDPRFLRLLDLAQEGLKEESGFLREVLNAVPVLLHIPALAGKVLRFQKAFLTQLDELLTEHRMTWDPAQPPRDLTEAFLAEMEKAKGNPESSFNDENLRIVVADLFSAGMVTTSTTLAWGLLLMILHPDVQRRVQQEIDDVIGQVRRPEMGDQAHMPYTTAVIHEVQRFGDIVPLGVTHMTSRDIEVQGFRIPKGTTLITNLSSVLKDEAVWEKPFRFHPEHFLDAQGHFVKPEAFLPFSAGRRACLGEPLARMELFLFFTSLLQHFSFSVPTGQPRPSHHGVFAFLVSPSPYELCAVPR

Compound	Potency	activity change, negative = inhibition
COP(=S)(OC)Oc1ccc([N+](=O)[O-])c(C)c1	25.2 µM (active)	–
CC[C@H](C)[C@H]1O[C@]2(C=C[C@@H]1C)C[C@@H]1C[C@@H](C/C=C(\C)[C@@H](O[C@H]3C[C@H](OC)[C@@H](O[C@H]4C[C@H](OC)[C@@H](NC)[C@H](C)O4)[C@H](C)O3)[C@@H](C)/C=C/C=C3\CO[C@@H]4[C@H](O)C(C)=C[C@@H](C(=O)O1)[C@]34O)O2	63.3 µM (active)	–
ClC(Cl)C(Cl)(Cl)Cl	–	-5.66% (inactive)
O=c1[nH]c(Cl)c(Cl)cc1Cl	–	-10.9% (inactive)
Cc1ccc([N+](=O)[O-])[c]2c1[O][Hg]2	0.871 µM (active)	–
Nc1ccc(Cl)cc1C(=O)c1ccccc1F	–	-11.1% [at 53 µM] (inactive)
c1ccc(N=NNc2ccccc2)cc1	65.4 µM (active) and 63.3 µM (active)	–
CCC(C)c1cccc(C(C)CC)c1O (stereo not given)	–	-27.5% (inactive)
CCOP(=O)(OCC)Oc1nc(Cl)c(Cl)cc1Cl	5.61 µM (active)	–
CCOP(=O)(OCC)Oc1cc(C)nc(C(C)C)n1	–	-2.04% (inactive)
C=Cc1cccc(CCl)c1	–	-21.7% [at 300 µM] (inactive)
O=[N+]([O-])c1cccc2cccc([N+](=O)[O-])c12	–	-27.1% (inactive)
CC(O)C(=O)[O][Hg][c]1ccccc1 (stereo not given)	0.448 µM (active)	–
C#CCO	–	2.65% (inactive)
CN(C)C(=S)SSC(=S)N(C)C	89.4 µM (active) and inactive	–
C=CCBr	33.6 µM (active)	–
Cc1ccn2nc(S(=O)(=O)Nc3c(F)cccc3F)nc2n1	–	-81.2% (inactive)
O=C(NC(=O)c1c(F)cccc1F)Nc1ccc(Oc2ccc(C(F)(F)F)cc2Cl)cc1F	–	-16% (inactive)
Oc1cccc(Cl)c1Cl	56.6 µM (active)	–
CN/C(=N\[N+](=O)[O-])NCc1cnc(Cl)s1	–	-14.3% (inactive)

Compound	Potency	activity change, negative = inhibition
CC(C)N(C(=O)SC/C(Cl)=C/Cl)C(C)C	–	-1.51% (inactive)
CN1C2CCC(C)(C)C1CC(OC(=O)C(O)(c1cccs1)c1cccs1)C2 (stereo not given)	15.5 µM (active)	–
O=[N+]([O-])c1ccc(Cl)c(Cl)c1Cl	–	-6.95% (inactive)
c1cc[n+]2c(c1)-c1cccc[n+]1CC2	7.76 µM (active)	–
N#Cc1c[nH]cc1-c1cccc2c1OC(F)(F)O2	–	-24.8% (inactive)
CC#C[C@]1(O)CC[C@H]2[C@@H]3C[C@H](C)C4=CC(=O)CC[C@]4(C)[C@H]3CC[C@@]21C	–	-16.1% [at 53 µM] (inactive)
CC1(C)C(C=C(Cl)Cl)C1C(=O)OC(C#N)c1ccc(F)c(Oc2ccccc2)c1 (stereo not given)	28.3 µM (active)	–
Nc1ccccc1-c1ccccc1	28.1 µM (active)	–
CCCCC(CC)COC(=O)OOC(C)(C)C (stereo not given)	–	0.401% (inactive)
N#Cc1sc2c(=O)c3ccccc3c(=O)c=2sc1C#N	35.6 µM (active)	–
COc1ccc2c3c1O[C@H]1[C@H](O)CC[C@H]4[C@@H](C2)N(C)CC[C@@]341	–	-26.3% (inactive)
O=S1(=O)OCC2C(CO1)C1(Cl)C(Cl)=C(Cl)C2(Cl)C1(Cl)Cl (stereo not given)	–	-29% (inactive)
c1ccc2c(c1)cc1ccc3cccc4ccc2c1c34	–	-9.04% (inactive)
COP(=S)(NC(C)C)Oc1ccc(C)cc1[N+](=O)[O-] (stereo not given)	44.8 µM (active)	–
CC(Cl)CCl (stereo not given)	–	-10.3% (inactive)
O=S(=O)(O)F	–	-19.3% (inactive)
COC(=O)c1ccccc1S(=O)(=O)NC(=O)Nc1nc(C)nc(OC)n1	8.88 µM (active)	–
O=Cc1ccccc1	–	-12.6% (inactive)
CCn1cc[n+](C)c1 (tested in a mixture with another compound)	–	-1.45% (inactive)
CN=C=O	57.2 µM (active)	–

From PubChem BioAssay (Tox21)
